Measured values: PubChem BioAssay (Tox21)
“And” between values parts separate entries of the source, which are not always exact repeats. Identical values can stand only once. Records with an inconclusive call do not appear. Entries that show only a call come without a potency. Some compounds were tested as several samples or in several runs, with calls that do not always agree. The source made the active and inactive calls. Unless noted, the call rests on the fitted dose curve; in most records, active means well fitted curve in the direction sought with a large enough effect in the repeat runs; inconclusive means weak or mixed curves; inactive means no such curve, though single readings can be large; an effect the other way counts as inactive or inconclusive.

Columns and labels:
[1] = Caspase-3/7 induction in HepG2 cells by small molecules, qHTS assay (AID 1346978); further: nearly all actives have a fitted effect of over 15% in size; further: potency means the concentration at half of the fitted maximal effect
In short: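 Wild-type HepG2 cells, 2,000/well, settled 5 hr at 37 C and 5% CO2, then compound-treated for 17 hr; caspase-3/7 activity read by luminescent Caspase-Glo 3/7 after 30 min at room temperature.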

[2] = Caspase-3/7 induction in CHO-K1 cells by small molecules, qHTS cell viability counter screen (AID 1346979); further: nearly all actives have a fitted effect of over 35% in size; further: potency means the concentration at half of the fitted maximal effect
In short: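 Wild-type CHO-K1 cells (1,500/well) treated with compound after 5 h plating; after 16 h at 37C, viability read as CellTiter-Fluor fluorescence following 1 h reagent incubation, in the same wells as the caspase read.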

[3] = Caspase-3/7 induction in CHO-K1 cells by small molecules, qHTS assay (AID 1346980); further: nearly all actives have a fitted effect of over 15% in size; further: potency means the concentration at half of the fitted maximal effect
In short: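 Wild-type CHO-K1 cells exposed to compounds for 17hr at 37 C, 5% CO2. Caspase-3/7 activity then measured by Caspase-Glo 3/7 luminescence after 30min at room temperature.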

[4] = Caspase-3/7 induction in HepG2 cells by small molecules, qHTS cell viability counter screen (AID 1346981); further: nearly all actives have a fitted effect of over 30% in size; further: potency means the concentration at half of the fitted maximal effect
In short: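 Wild-type HepG2 cells (2,000/well) were allowed to settle for 5 hr at 37 C, 5% CO2, then dosed with compounds in DMSO by pin transfer. After 16 hr at 37 C, CellTiter-Fluor was added and fluorescence read 1 hr later.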

[5] = biological target: Nuclear receptor subfamily 1 group I member 2 (Homo sapiens) (UniProt O75469); test: Human pregnane X receptor (PXR) small molecule agonists, qHTS assay (AID 1346982); further: nearly all actives have a fitted effect of over 35% in size; further: potency means the concentration at half of the fitted maximal effect
In short: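 PXR-Luc HepG2 cells (CYP3A4 promoter-driven luciferase) were seeded in medium with 5% charcoal-stripped FBS, left 5 hr at 37 C, then exposed to compounds in DMSO for 24 hr. Luminescence was read after ONE-Glo addition.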

[6] = biological target: Nuclear receptor subfamily 1 group I member 2 (Rattus norvegicus) (UniProt Q9R1A7); test: Rat pregnane X receptor (rPXR) activation by small molecules, qHTS assay (AID 1346983); conditions: rPXR luciferase reporter cells, One-Glo luminescence, 24 h; max activation: stronger effect = higher value; further: nearly all actives have a fitted effect of over 20% in size
In short: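 Cell-based rPXR activation assay: rPXR cells, 2,000 per well, rested 5hr at 37 C, then exposed to compounds in DMSO for 24 hr at 37 C. Luciferase activity read by One-Glo luminescence after 30 min at room temperature.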

[7] = biological target: Nuclear receptor subfamily 1 group I member 2 (Homo sapiens) (UniProt O75469); test: CYP3A4 induction through human pregnane X receptor (PXR) by small molecules, qHTS assay (AID 1346984); further: nearly all actives have a fitted effect of over 40% in size; further: potency means the concentration at half of the fitted maximal effect
In short: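 DPX-2 cells (HepG2 co-transfected with PXR and CYP3A4 promoter-luciferase) treated with compounds 24 h at 37C; luciferin-IPA CYP3A4 substrate 3uM final added for 3 h, then One-Glo; luminescence read. qHTS format.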

[8] = biological target: Nuclear receptor subfamily 1 group I member 2 (Homo sapiens) (UniProt O75469); test: Human pregnane X receptor (PXR) activation by small molecules, qHTS assay (AID 1346985); further: nearly all actives have a fitted effect of over 40% in size
In short: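 DPX-2 cells (HepG2 co-transfected with a PXR response element and a CYP3A4-promoter luciferase construct) were seeded at 2,000 per well, rested 5 hr at 37C, then exposed to DMSO-dissolved compounds for 24 hr. Activation was read as luciferase luminescence.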

[9] = biological target: Acetylcholinesterase (Homo sapiens) (UniProt P22303); test: Acetylcholinesterase (AChE) small molecule antagonists: colormetric cell-based qHTS assay (AID 1347395; calls by dose curve; further: nearly all actives have a fitted effect of over 30% in size)
In short: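 SH-SY5Y cells attached overnight, exposed to compound 30 min at 37 C, then given DTNB/acetylthiocholine; after 90 min at 37 C, colorimetric thiocholine read gives cellular AChE activity.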

[10] = biological target: Acetylcholinesterase (Homo sapiens) (UniProt P22303); test: Acetylcholinesterase (AChE) small molecule antagonists: enzyme-based qHTS assay (AID 1347397; calls by dose curve; further: nearly all actives have a fitted effect of over 55% in size); conditions: Potency: AChE enzyme activity inhibition
In short: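 Recombinant human AChE (50 mU/mL) preincubated with compound 30 min at room temperature; acetylthiocholine plus DTNB then added, and thiocholine formation read colorimetrically after 10 min at room temperature. DMSO served as vehicle control.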

[11] = biological target: Acetylcholinesterase (Homo sapiens) (UniProt P22303); test: Acetylcholinesterase (AChE) small molecule antagonists: fluorescence cell-based qHTS assay (AID 1347398; calls by dose curve; further: nearly all actives have a fitted effect of over 50% in size); conditions: Potency: AChE activity
In short: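 SH-SY5Y cells (2000/well), attached overnight, incubated with compound 30 min at 37 C. Acetylthiocholine plus Thiolite Green then added for 40 min at room temperature. Thiocholine fluorescence (Ex/Em 490/520 nm) reports cellular AChE activity.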

[12] = biological target: Acetylcholinesterase (Homo sapiens) (UniProt P22303); test: Acetylcholinesterase (AChE) small molecule antagonists: enzyme-based qHTS assay with human liver microsomes (AID 1347399; calls by dose curve; further: nearly all actives have a fitted effect of over 60% in size); conditions: Potency: qHTS inhibition
In short: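 Recombinant human AChE (50 mU/mL in the enzyme mix) and human liver microsomes (0.25 mg/mL final) were preincubated with compound and NADPH (0.25 mg/mL final) for 30 min at 37 C. Acetylthiocholine/DTNB was then added; thiocholine was read colorimetrically after 10 min at room temperature.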

[13] = biological target: Cytochrome P450 2D6 (Homo sapiens) (UniProt P10635); test: Cytochrome P450 Family 2 Subfamily D Member 6 (CYP2D6) small molecule antagonists: luciferase reporter qHTS assay (AID 1671196); further: nearly all actives have a fitted effect of over 50% in size; further: potency means the concentration at half of the fitted maximal effect
In short: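 CYP2D6 enzyme–substrate mix was held with compound for 10 min at room temperature, then NADPH regeneration solution was added and the reaction ran 1 h at room temperature. Luciferin product was detected by luminescence after 20 min with detection reagent.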

[14] = biological target: Cytochrome P450 2C19 (Homo sapiens) (UniProt P33261); test: Cytochrome P450 Family 2 Subfamily C Member 19 (CYP2C19) small molecule antagonists: luciferase reporter qHTS assay (AID 1671197); further: nearly all actives have a fitted effect of over 65% in size; further: potency means the concentration at half of the fitted maximal effect
In short: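 Relative luminescence units recorded 20 min after the detection reagent stopped a 1 h, 37C CYP2C19 reaction on proluciferin substrate, which was started by NADPH regeneration following 10 min room-temperature compound preincubation; ketoconazole positive control.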

[15] = biological target: Cytochrome P450 1A2 (Homo sapiens) (UniProt P05177); test: Cytochrome P450 Family 1 Subfamily A Member 2 (CYP1A2) small molecule antagonists: luciferase reporter qHTS assay (AID 1671199); further: nearly all actives have a fitted effect of over 50% in size; further: potency means the concentration at half of the fitted maximal effect
In short: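 Human CYP1A2 activity measured with a P450-Glo proluciferin substrate; compounds in DMSO preincubated 10 min at room temperature with enzyme-substrate mix, then NADPH regeneration system added for 1 h. Luciferin detection reagent, 20 min, luminescence read.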

[16] = biological target: Voltage-gated inwardly rectifying potassium channel KCNH2 (Homo sapiens) (UniProt Q12809); test: Human Ether-a-go-go-Related Gene (hERG) channel small molecule antagonists: fluorescence cell-based qHTS assay (AID 1671200); further: nearly all actives have a fitted effect of over 50% in size; further: potency means the concentration at half of the fitted maximal effect
In short: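 hERG-U2OS cells plated overnight at 37 C, loaded with FluxOR II dye 1 h at RT in dark; after 10 min, thallium stimulus added. Fluorescence (480/540 nm) read kinetically for 2 min at 1 s intervals.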

[17] = biological target: Cytochrome P450 3A4 (Homo sapiens) (UniProt P08684); test: Cytochrome P450 Family 3 Subfamily A Member 4 (CYP3A4) small molecule antagonists: luciferase reporter qHTS assay (AID 1671201); further: nearly all actives have a fitted effect of over 50% in size; further: potency means the concentration at half of the fitted maximal effect
In short: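 P450-Glo CYP3A4 luminescent assay: compounds preincubated 10 min at room temperature with enzyme and proluciferin substrate, NADPH regeneration added, 1 h room-temperature reaction, stopped with luciferin detection reagent; luminescence read after 20 min. Ketoconazole positive control.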

[18] = biological target: Cytochrome P450 2C9 (Homo sapiens) (UniProt P11712); test: Cytochrome P450 Family 2 Subfamily C Member 9 (CYP2C9) small molecule antagonists: luciferase reporter qHTS assay (AID 1671198); further: nearly all actives have a fitted effect of over 50% in size; further: potency means the concentration at half of the fitted maximal effect
In short: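 P450-Glo proluciferin substrate with CYP2C9 enzyme; 10 min RT preincubation, then NADPH regeneration 1 h at 37C; luciferin detection reagent 20 min RT, luminescence in relative luminescence units.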

Cytochrome P450 2C19 (Homo sapiens), sequence (P33261 whole entry, looked up): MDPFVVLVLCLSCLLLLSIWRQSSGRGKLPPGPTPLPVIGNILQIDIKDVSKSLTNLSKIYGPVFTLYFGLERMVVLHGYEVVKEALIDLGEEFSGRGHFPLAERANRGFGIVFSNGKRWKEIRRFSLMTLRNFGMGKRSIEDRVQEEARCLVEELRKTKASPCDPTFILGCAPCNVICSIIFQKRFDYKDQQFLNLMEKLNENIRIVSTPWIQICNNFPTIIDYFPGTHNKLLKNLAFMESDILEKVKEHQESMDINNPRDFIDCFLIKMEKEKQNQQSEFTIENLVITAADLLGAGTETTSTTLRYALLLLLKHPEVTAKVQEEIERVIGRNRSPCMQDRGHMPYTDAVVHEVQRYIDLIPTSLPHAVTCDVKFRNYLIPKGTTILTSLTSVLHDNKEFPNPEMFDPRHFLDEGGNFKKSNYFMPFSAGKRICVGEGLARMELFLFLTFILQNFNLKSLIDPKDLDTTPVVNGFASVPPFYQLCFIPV
Cytochrome P450 3A4 (Homo sapiens), sequence (P08684 whole entry, looked up): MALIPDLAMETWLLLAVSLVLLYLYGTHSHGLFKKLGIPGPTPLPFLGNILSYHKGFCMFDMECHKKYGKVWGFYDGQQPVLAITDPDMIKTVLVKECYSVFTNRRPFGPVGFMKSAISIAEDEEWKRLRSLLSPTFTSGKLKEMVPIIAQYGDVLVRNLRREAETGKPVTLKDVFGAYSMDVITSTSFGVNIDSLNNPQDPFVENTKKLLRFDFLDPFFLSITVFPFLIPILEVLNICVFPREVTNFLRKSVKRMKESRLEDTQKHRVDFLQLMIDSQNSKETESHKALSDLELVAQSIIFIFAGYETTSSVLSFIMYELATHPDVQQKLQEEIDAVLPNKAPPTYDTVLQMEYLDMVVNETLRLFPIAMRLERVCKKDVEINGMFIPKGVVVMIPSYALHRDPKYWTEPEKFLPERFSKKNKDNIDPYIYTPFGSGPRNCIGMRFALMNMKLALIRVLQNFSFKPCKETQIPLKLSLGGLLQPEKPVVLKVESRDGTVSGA
Voltage-gated inwardly rectifying potassium channel KCNH2 (Homo sapiens), sequence (Q12809 whole entry, looked up): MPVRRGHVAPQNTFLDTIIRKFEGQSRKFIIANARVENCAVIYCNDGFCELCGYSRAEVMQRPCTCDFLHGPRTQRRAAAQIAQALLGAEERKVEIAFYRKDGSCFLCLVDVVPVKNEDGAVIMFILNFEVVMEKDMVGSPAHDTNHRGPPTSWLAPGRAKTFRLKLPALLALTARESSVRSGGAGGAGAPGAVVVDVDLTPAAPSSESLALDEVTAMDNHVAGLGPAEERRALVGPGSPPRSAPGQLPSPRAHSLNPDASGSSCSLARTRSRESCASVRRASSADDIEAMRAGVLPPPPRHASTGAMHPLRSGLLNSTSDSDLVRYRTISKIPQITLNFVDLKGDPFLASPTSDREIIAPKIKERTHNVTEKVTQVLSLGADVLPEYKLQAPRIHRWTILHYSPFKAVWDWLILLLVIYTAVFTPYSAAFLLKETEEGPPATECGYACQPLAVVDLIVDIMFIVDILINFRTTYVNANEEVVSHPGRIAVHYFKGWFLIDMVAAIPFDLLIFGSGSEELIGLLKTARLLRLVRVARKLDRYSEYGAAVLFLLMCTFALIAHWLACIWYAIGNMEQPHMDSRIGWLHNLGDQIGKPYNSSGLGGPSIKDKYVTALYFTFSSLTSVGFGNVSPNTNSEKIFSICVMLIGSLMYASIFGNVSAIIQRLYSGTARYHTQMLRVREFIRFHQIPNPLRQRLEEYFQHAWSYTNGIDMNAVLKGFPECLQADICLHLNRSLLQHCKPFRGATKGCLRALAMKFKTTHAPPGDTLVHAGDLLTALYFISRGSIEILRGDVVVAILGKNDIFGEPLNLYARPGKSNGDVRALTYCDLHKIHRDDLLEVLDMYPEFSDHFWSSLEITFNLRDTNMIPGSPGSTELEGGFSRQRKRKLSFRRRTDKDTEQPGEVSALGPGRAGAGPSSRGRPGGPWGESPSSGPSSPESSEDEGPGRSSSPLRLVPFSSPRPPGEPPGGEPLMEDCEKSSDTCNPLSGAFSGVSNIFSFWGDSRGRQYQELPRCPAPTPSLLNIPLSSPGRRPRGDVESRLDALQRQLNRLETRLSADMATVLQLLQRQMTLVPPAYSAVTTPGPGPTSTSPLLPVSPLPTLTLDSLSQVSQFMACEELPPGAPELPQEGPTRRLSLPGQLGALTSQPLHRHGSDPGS
Cytochrome P450 1A2 (Homo sapiens), sequence (P05177 whole entry, looked up): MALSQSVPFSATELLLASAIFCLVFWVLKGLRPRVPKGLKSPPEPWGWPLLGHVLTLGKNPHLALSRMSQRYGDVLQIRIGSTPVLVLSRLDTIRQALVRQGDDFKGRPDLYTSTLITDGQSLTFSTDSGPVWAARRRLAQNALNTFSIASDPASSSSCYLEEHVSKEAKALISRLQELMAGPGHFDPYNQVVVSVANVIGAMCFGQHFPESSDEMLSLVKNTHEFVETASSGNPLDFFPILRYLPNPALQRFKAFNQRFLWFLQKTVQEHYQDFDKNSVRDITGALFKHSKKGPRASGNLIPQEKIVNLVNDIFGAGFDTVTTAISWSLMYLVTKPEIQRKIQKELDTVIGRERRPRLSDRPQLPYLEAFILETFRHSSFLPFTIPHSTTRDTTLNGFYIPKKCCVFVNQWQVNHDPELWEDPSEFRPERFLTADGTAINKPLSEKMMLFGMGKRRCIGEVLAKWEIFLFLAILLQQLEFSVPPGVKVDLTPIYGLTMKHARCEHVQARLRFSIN
Cytochrome P450 2D6 (Homo sapiens), sequence (P10635 whole entry, looked up): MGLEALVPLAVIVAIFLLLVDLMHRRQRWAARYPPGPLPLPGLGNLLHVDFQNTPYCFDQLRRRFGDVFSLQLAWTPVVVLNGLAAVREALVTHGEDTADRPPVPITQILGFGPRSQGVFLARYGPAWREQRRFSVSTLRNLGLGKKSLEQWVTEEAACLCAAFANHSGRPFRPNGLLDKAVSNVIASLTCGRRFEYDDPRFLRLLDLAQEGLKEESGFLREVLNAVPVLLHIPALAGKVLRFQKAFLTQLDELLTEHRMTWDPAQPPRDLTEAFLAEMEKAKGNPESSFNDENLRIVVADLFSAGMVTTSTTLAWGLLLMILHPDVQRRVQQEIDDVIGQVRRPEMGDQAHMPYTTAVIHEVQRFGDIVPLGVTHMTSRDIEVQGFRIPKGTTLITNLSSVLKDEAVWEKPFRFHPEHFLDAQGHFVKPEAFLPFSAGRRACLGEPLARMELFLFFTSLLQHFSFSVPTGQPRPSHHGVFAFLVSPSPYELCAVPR
Nuclear receptor subfamily 1 group I member 2 (Homo sapiens), sequence (O75469 whole entry, looked up): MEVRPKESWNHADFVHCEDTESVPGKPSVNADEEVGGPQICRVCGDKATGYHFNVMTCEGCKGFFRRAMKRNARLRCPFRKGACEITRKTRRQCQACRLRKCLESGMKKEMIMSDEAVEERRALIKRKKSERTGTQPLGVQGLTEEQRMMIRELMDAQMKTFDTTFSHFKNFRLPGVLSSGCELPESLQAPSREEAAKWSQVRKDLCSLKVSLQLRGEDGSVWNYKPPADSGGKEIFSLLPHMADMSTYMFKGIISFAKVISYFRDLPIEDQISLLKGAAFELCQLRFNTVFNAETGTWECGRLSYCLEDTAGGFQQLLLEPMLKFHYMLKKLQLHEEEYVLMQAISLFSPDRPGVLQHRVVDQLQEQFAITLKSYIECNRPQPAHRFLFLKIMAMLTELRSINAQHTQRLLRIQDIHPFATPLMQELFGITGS
Cytochrome P450 2C9 (Homo sapiens), sequence (P11712 whole entry, looked up): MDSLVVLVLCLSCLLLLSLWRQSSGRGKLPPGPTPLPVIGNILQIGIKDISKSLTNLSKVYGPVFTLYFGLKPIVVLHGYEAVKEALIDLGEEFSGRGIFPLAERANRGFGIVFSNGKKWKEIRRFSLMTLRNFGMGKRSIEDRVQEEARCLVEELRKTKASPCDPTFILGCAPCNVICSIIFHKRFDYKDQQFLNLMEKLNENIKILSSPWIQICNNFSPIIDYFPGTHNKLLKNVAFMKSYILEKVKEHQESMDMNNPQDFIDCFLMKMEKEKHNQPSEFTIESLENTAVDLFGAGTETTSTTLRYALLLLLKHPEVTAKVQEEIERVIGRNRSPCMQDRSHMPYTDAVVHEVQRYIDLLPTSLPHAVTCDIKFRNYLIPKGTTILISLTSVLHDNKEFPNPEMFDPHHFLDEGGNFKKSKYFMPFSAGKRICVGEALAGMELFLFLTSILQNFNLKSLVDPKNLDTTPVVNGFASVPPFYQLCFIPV
Acetylcholinesterase (Homo sapiens), sequence (P22303 whole entry, looked up): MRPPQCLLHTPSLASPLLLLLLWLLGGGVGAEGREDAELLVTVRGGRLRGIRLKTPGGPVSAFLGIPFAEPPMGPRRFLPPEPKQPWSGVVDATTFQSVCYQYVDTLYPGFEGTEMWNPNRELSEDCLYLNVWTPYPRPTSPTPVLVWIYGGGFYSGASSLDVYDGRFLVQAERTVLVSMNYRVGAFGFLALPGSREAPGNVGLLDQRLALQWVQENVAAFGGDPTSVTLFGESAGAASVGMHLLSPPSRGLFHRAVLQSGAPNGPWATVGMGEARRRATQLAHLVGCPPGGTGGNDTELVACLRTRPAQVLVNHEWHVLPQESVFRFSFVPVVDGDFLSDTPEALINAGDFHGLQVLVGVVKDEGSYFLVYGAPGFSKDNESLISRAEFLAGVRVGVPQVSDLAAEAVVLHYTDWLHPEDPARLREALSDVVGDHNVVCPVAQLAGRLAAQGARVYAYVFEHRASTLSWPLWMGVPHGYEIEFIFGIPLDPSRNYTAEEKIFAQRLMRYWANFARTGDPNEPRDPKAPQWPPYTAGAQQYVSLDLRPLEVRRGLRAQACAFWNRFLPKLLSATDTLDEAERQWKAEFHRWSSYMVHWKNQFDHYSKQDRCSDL

Row | SMILES | Potency [1] | Potency [2] | Potency [3] | Potency [4] | Potency [5] | max activation [6] | Potency [7] | Potency [8] | Potency [9] | Potency [10] | Potency [11] | Potency [12] | Potency [13] | Potency [14] | Potency [15] | Potency [16] | Potency [17] | Potency [18]
1 | Clc1ccc(C(c2ccc(Cl)cc2)C(Cl)(Cl)Cl)cc1 | inactive | 69.1 µM (active) and inactive | inactive | inactive | 17.4 µM (active) and 13.3 µM (active) | 8.77% (inactive) | 22.4 µM (active) | inactive | inactive | inactive | inactive | inactive | inactive | 20.2 nM (active) and 17.8 nM (active) and 69.2 nM (active) | 12.6 µM (active) and 13.8 µM (active) | 13.8 µM (active) | inactive | 
2 | N#C/C=C/C#N | inactive | 50.8 µM (active) | inactive | inactive | 64 µM (active) |  |  |  | inactive | inactive | inactive | inactive | 74.4 µM (active) | 18.7 µM (active) | 29.6 µM (active) | inactive | 37.3 µM (active) | 
3 | CCC[CH2][Sn]([CH2]CCC)([CH2]CCC)[O]C(=O)c1ccccc1 | 3.06 µM (active) | 0.77 µM (active) | 1.93 µM (active) | 4.86 µM (active) | 0.486 µM (active) |  |  |  | inactive | inactive | inactive | inactive | 1.12 µM (active) | 1.59 µM (active) |  | 4.9 µM (active) |  | 12.6 µM (active)
4 | NC(=O)c1ccc(N)nc1 | inactive | 2.73 µM (active) | inactive | inactive | inactive |  |  |  | inactive | inactive | inactive | inactive | inactive | inactive | inactive | inactive | inactive | inactive
5 | CCCCCCCCCCCCCCC(Br)C(=O)O (stereo not given) | inactive | inactive | inactive | inactive | inactive |  |  |  | inactive | inactive | inactive | inactive | inactive | inactive |  | inactive |  | 
6 | CCCCOCN(C(=O)CCl)c1c(CC)cccc1CC | inactive | 61.1 µM (active) | inactive | inactive | 2.73 µM (active) |  |  |  | inactive | inactive | inactive | inactive |  | 0.894 µM (active) |  | inactive | 7.1 µM (active) | 3.99 µM (active)
7 | FC(F)(F)c1cccc(C2=CCN(CCc3ccc4ccccc4c3)CC2)c1 | inactive | inactive | inactive | inactive | inactive | -2.77% (inactive) | inactive | inactive |  |  |  |  | 0.195 µM (active) | inactive |  | 1.69 µM (active) | inactive | inactive
8 | ClCc1ccc(Cl)cc1Cl | inactive | inactive | inactive | inactive | inactive |  |  |  | inactive | inactive | inactive | inactive | inactive |  |  | inactive | inactive | inactive
